From ChEMBL document CHEMBL2218924, “A broad activity screen in support of a chemogenomic map for kinase signalling research and drug discovery” (Biochem J, 2013) come the findings set out here.

Test [1] addresses T1, Ephrin type-B receptor 1 (Homo sapiens) (UniProt P54762).
T1 sequence (whole entry): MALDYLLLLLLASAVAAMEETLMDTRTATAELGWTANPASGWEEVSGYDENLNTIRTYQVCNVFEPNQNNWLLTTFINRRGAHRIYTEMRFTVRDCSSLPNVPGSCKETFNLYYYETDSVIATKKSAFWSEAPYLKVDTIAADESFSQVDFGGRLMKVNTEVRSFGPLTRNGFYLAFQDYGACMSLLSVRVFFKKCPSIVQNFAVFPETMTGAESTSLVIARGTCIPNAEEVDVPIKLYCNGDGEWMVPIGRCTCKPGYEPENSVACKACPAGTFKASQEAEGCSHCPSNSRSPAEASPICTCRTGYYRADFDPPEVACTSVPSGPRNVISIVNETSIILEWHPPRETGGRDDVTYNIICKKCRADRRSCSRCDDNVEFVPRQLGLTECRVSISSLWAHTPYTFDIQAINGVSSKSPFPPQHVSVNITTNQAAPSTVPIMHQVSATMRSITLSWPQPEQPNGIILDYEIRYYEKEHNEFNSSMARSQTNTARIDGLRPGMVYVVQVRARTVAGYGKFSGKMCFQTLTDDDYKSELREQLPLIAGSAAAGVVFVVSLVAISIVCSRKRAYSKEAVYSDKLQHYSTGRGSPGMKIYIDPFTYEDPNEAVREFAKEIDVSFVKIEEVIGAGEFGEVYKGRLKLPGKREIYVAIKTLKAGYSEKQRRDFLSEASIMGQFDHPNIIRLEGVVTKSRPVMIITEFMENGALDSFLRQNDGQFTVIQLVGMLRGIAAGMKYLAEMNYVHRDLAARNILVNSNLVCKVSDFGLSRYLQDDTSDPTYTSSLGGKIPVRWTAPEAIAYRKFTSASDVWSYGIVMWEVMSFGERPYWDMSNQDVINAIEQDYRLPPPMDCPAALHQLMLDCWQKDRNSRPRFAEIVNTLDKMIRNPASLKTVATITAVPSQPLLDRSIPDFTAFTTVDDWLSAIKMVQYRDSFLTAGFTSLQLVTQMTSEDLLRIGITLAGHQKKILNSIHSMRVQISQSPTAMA
Conditions: at 10 µM; call rule not given here.

For test [2], the target named is T2, Ephrin type-B receptor 2 (Homo sapiens) (UniProt P29323).
T2 sequence (whole entry): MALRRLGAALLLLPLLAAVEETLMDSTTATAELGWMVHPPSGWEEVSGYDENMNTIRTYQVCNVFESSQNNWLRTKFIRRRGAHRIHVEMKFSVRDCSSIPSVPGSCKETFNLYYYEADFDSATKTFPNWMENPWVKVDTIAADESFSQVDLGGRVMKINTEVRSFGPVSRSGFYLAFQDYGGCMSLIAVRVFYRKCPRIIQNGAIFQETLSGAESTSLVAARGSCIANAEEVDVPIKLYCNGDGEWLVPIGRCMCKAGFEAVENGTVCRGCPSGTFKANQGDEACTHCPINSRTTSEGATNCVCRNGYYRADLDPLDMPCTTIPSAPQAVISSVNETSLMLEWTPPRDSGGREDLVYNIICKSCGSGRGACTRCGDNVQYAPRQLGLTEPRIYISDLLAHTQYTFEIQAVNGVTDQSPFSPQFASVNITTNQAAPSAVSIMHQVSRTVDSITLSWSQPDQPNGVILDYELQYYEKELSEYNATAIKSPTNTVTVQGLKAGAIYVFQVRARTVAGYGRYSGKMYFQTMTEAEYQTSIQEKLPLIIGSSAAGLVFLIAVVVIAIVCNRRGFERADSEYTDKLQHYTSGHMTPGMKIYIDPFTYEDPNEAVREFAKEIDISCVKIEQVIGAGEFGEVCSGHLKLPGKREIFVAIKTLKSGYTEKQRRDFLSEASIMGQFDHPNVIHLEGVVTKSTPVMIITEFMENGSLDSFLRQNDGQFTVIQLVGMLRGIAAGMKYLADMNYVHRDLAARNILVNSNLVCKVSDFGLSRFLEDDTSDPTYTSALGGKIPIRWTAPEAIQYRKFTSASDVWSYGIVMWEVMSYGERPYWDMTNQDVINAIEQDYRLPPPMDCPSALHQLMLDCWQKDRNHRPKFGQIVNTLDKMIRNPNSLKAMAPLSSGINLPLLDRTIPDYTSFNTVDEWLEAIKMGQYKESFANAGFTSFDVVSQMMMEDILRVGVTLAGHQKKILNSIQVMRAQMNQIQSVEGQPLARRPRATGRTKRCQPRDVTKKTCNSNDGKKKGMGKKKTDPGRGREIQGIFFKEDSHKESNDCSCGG
Conditions: at 1 µM.

In test [3] the target is T2, Ephrin type-B receptor 2 (Homo sapiens). The note with it: at 10 µM.
Test [4] deals with T3, Ephrin type-B receptor 3 (Homo sapiens) (UniProt P54753).
T3 sequence (whole entry): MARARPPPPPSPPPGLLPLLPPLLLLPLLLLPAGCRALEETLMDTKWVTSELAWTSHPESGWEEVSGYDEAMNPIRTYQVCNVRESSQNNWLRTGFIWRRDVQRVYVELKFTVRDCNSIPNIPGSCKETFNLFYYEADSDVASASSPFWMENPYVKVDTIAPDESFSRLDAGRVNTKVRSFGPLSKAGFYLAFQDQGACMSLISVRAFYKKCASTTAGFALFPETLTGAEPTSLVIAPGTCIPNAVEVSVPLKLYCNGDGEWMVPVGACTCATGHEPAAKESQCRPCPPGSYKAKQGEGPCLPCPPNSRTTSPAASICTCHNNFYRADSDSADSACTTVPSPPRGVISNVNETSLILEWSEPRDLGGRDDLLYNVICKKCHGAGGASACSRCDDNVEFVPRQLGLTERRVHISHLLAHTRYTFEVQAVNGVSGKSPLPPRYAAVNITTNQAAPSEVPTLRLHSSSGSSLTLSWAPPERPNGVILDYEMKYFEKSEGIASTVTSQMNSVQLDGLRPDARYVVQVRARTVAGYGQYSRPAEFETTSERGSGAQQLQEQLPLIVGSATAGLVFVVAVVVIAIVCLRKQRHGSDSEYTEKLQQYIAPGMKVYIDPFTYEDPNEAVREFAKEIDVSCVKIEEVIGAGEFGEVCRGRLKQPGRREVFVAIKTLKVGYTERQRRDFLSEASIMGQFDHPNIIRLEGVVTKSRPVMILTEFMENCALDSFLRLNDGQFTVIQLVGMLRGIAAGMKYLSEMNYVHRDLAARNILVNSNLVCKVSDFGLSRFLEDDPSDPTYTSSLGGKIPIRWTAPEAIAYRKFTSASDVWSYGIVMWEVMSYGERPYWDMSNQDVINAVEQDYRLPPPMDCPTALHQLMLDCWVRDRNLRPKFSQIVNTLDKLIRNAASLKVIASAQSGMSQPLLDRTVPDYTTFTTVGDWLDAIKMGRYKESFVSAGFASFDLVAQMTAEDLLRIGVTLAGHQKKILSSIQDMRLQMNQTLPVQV
The note with it: at 1 µM.

The target in test [5] is T3, Ephrin type-B receptor 3 (Homo sapiens). Conditions: at 10 µM.
For test [6], the target named is T4, Ephrin type-B receptor 4 (Homo sapiens) (UniProt P54760).
T4 sequence (whole entry): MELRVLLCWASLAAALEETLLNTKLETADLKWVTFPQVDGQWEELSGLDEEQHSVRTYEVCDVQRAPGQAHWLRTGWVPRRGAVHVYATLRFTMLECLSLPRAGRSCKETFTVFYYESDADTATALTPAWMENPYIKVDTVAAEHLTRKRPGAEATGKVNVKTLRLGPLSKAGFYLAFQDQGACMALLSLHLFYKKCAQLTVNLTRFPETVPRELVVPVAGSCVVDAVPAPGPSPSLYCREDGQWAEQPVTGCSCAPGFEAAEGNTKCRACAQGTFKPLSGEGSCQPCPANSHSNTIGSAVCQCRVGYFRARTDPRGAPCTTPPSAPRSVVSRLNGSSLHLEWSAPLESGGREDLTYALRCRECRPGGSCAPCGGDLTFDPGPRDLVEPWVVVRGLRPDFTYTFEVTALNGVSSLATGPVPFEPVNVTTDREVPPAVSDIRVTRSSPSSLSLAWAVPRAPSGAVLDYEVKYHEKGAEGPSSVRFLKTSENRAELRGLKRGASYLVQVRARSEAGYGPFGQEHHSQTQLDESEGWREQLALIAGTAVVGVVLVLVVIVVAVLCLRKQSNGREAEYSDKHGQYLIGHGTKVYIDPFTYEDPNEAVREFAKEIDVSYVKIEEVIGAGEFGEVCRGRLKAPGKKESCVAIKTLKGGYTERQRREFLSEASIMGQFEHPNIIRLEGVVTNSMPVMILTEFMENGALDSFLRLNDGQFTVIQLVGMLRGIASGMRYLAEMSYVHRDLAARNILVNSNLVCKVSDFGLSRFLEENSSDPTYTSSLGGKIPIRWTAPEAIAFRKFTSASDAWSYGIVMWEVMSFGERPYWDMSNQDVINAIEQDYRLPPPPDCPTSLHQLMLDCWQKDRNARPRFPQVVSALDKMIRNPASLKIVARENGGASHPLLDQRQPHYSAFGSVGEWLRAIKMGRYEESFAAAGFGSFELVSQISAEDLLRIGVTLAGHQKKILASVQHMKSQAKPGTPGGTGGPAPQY
The note with it: at 1 µM.

The target in test [7] is T4, Ephrin type-B receptor 4 (Homo sapiens). Conditions: at 10 µM.
The target in test [8] is Receptor tyrosine-protein kinase erbB-4 (Homo sapiens) (UniProt Q15303). Conditions: at 1 µM.
Receptor tyrosine-protein kinase erbB-4 (Homo sapiens), sequence (Q15303 whole entry): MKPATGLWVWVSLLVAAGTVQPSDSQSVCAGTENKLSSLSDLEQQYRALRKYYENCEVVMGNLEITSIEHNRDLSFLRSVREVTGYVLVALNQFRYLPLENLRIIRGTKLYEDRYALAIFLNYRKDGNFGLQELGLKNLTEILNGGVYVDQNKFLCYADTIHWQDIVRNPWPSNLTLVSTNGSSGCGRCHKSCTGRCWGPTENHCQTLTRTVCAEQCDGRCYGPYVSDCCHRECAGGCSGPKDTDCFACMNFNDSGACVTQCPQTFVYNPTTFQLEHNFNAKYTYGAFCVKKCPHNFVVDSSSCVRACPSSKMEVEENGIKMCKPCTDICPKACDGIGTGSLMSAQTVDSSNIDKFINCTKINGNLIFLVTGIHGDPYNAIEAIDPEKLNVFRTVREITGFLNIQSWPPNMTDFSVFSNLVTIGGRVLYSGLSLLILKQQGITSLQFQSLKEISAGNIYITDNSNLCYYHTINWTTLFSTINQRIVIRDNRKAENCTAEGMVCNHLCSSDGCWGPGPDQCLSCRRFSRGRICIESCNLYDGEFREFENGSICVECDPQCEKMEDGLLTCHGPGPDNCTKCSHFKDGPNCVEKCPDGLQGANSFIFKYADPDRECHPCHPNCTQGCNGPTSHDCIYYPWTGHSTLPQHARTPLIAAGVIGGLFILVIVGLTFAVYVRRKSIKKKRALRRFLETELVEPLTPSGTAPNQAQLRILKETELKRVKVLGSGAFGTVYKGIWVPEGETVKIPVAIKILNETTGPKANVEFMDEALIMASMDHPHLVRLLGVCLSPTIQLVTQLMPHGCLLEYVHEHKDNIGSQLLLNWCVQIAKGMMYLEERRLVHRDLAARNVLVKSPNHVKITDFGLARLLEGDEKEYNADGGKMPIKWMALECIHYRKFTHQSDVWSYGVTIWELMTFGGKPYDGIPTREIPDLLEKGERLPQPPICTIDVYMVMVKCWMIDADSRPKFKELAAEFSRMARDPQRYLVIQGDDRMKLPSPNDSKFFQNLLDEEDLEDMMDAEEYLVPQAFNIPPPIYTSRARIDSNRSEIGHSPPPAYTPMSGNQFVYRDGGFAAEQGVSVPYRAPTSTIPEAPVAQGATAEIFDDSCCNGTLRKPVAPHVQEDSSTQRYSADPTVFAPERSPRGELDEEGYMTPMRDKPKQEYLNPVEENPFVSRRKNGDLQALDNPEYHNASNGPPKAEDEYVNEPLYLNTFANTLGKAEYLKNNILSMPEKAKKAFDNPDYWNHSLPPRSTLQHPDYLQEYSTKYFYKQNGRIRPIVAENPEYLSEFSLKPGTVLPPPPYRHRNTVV
Test [9] shares this target. The note with it: at 10 µM.
Test [10] has as its target Focal adhesion kinase 1 (Homo sapiens) (UniProt Q05397). Conditions: at 1 µM.

Focal adhesion kinase 1 (Homo sapiens), sequence (Q05397 2-1052 limits assumed): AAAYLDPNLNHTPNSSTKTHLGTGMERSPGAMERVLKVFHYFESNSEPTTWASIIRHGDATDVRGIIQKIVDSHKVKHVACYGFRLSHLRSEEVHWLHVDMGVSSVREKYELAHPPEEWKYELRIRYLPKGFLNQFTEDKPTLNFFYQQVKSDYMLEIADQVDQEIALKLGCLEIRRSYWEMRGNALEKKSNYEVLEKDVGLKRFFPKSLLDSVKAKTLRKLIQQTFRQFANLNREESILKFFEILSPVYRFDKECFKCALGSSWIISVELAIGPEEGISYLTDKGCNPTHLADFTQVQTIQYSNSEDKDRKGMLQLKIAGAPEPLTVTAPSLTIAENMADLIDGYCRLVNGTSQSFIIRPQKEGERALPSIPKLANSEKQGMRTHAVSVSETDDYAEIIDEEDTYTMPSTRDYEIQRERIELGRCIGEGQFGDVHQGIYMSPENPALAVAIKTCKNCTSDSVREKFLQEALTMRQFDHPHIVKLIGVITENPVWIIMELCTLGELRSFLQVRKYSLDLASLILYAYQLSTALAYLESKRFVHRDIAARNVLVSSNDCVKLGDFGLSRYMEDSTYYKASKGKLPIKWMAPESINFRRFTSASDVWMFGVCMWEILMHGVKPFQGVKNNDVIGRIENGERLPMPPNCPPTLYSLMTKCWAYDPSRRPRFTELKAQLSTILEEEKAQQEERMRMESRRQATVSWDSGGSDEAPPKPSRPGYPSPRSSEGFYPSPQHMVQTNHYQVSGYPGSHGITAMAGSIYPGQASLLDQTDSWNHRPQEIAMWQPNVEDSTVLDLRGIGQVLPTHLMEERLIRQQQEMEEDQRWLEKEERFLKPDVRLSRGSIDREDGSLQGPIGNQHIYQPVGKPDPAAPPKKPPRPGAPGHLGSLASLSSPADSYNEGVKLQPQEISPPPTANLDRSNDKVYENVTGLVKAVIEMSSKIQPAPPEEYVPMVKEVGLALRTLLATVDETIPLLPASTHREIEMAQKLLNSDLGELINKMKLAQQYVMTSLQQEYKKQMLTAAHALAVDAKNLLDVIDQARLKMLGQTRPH

As usually defined, the residual activity is the signal under treatment as a percentage of the control signal. As for `COc1cc2ncnc(Nc3ccc(Oc4ccccc4)cc3)c2cc1OC`, the residual activity in [1] is 107%; in test [2], 115%; in test [3], 109%; in [4] it was 120% (inactive); in test [5], 93%; in [6], 106%. Further, the residual activity in test [7] is 138%; in test [8] it was -3%; in [9], -5%; in test [10] it was 72%.
Turning to `COc1ccc(C(=O)Nc2sc3c(c2C(N)=O)CCCC3)cc1OC`, the residual activity in test [1] is 100%; in test [2], 122%; in test [3], 110%; in test [4], 110% (inactive); in [5], 122%; in test [6], 98%. The residual activity came out at 120% in test [7], 87% in test [8], 97% in [9] and 119% in test [10].
For the compound `N#C/C(=C(\N)Sc1ccc(N)cc1)c1ccccc1C(F)(F)F`, the residual activity was 95% in [1]; 108% in test [2]; 110% in test [3]; 105% (inactive) in test [4]; 109% in test [5]; 93% in test [6]. For the same compound, the residual activity in [7] came to 92%; in [8], 96%; in test [9] it was 104%; in [10], 99%.
Consider `CC(C)n1cnc2/c(=N/c3cccc(Cl)c3)nc(NCCO)[nH]c21`, for which the residual activity in [1] is 20%; in [2] it was 102%; in [3], 35%; in [4] it was 108% (inactive); in test [6], 67%; in [7], 22%. Besides, the residual activity in test [8] stood at 94%; in [9], 107%; in test [10], 46%.
With `Cc1cncc2cccc(S(=O)(=O)N3CCCN(C(=O)CN)C[C@H]3C)c12`, the residual activity in test [1] worked out at 31%; in test [5] it was 128%; in [8], 89%.
With `CCN(CC)CCCCN1c2ccccc2Oc2ccc(Cl)cc21`, the residual activity was 117% in test [1]; 122% in test [2]; 121% in test [3]; 106% (inactive) in [4]; 132% in test [5]; 109% in test [6]. For the same compound, the residual activity in test [7] amounted to 133%; in test [8], 102%; in test [9], 95%; in test [10], 144%.
In the case of `CCC(=O)Nc1ccc2ncnc(Nc3cccc(Br)c3)c2c1`, the residual activity was 97% in [1]; 105% in [2]; 55% in [3]; 111% (inactive) in [4]; 120% in test [5]; 81% in test [6]. The residual activity was 57% in test [7], 59% in test [8], 58% in [9] and 131% in test [10].
